# Laboratory results from publication PMC11062922 (Nature Chemical Biology, 2023).
# Where two headings read alike, the source gives them in different places.
# How the values were obtained:
# Settings in all cases: read-out: apparent Kd, n = 1
# NUAK2 = system: NUAK2
# PAK6 = system: PAK6
# RET = system: RET
# [1] = compound concentrations:100 nM and 1000 nM (sheet 'Lestaurtinib' of Supplementary Table 1),run:Lestaurtinib_03252_R1,Plate:MR032
# [2] = compound concentrations:100 nM and 1000 nM (sheet 'Lestaurtinib' of Supplementary Table 1),run:Lestaurtinib_03260_R2,Plate:MR033
# [3] = compound concentrations:100 nM and 1000 nM (sheet 'Lestaurtinib' of Supplementary Table 1),run:Lestaurtinib_02339_R2,Plate:MR001
# [4] = compound concentrations:100 nM and 1000 nM (sheet 'Lestaurtinib' of Supplementary Table 1),run:Lestaurtinib_02364_R3,Plate:MR002
# [5] = compound concentrations:100 nM and 1000 nM (sheet 'Lestaurtinib' of Supplementary Table 1),run:Lestaurtinib_02367_R3,Plate:MR003
# [6] = compound concentrations:100 nM and 1000 nM (sheet 'Lestaurtinib' of Supplementary Table 1),run:Lestaurtinib_02381_R3,Plate:MR004
# [7] = compound concentrations:100 nM and 1000 nM (sheet 'Lestaurtinib' of Supplementary Table 1),run:Lestaurtinib_02422_R3,Plate:MR006
# [8] = compound concentrations:100 nM and 1000 nM (sheet 'Lestaurtinib' of Supplementary Table 1),run:Lestaurtinib_02437_R1,Plate:MR007
substance,measurement,setting,value
Lestaurtinib,potency estimated from few doses,"NUAK2; compound concentrations:100 nM and 1000 nM (sheet 'Lestaurtinib' of Supplementary Table 1),run:Lestaurtinib_03172_R1,Plate:MR031",98.7 nM
same,potency estimated from few doses,NUAK2; [1],45.5 nM
same,potency estimated from few doses,"NUAK2; compound concentrations:100 nM and 1000 nM (sheet 'Lestaurtinib' of Supplementary Table 1),run:Lestaurtinib_03252_R2,Plate:MR032",831 nM
same,potency estimated from few doses,NUAK2; [2],387 nM
same,potency estimated from few doses,PAK6; [3],151 nM
same,potency estimated from few doses,"PAK6; compound concentrations:100 nM and 1000 nM (sheet 'Lestaurtinib' of Supplementary Table 1),run:Lestaurtinib_02364_R2,Plate:MR002",137 nM
same,potency estimated from few doses,PAK6; [4],91000 nM
same,potency estimated from few doses,PAK6; [5],89.2 nM
same,potency estimated from few doses,"PAK6; compound concentrations:100 nM and 1000 nM (sheet 'Lestaurtinib' of Supplementary Table 1),run:Lestaurtinib_02381_R1,Plate:MR004",771 nM
same,potency estimated from few doses,PAK6; [6],136 nM
same,potency estimated from few doses,"PAK6; compound concentrations:100 nM and 1000 nM (sheet 'Lestaurtinib' of Supplementary Table 1),run:Lestaurtinib_02407_R1,Plate:MR005",1800 nM
same,potency estimated from few doses,"PAK6; compound concentrations:100 nM and 1000 nM (sheet 'Lestaurtinib' of Supplementary Table 1),run:Lestaurtinib_02407_R2,Plate:MR005",521 nM
same,potency estimated from few doses,"PAK6; compound concentrations:100 nM and 1000 nM (sheet 'Lestaurtinib' of Supplementary Table 1),run:Lestaurtinib_02407_R3,Plate:MR005",1490 nM
same,potency estimated from few doses,PAK6; [7],1350 nM
same,potency estimated from few doses,PAK6; [8],42.8 nM
same,potency estimated from few doses,"PAK6; compound concentrations:100 nM and 1000 nM (sheet 'Lestaurtinib' of Supplementary Table 1),run:Lestaurtinib_02437_R2,Plate:MR007",638 nM
same,potency estimated from few doses,"PAK6; compound concentrations:100 nM and 1000 nM (sheet 'Lestaurtinib' of Supplementary Table 1),run:Lestaurtinib_02437_R3,Plate:MR007",165 nM
same,potency estimated from few doses,"PAK6; compound concentrations:100 nM and 1000 nM (sheet 'Lestaurtinib' of Supplementary Table 1),run:Lestaurtinib_02438_R2,Plate:MR008",113 nM
same,potency estimated from few doses,"PAK6; compound concentrations:100 nM and 1000 nM (sheet 'Lestaurtinib' of Supplementary Table 1),run:Lestaurtinib_02443_R1,Plate:MR009",830 nM
same,potency estimated from few doses,"PAK6; compound concentrations:100 nM and 1000 nM (sheet 'Lestaurtinib' of Supplementary Table 1),run:Lestaurtinib_02443_R2,Plate:MR009",1300 nM
same,potency estimated from few doses,"PAK6; compound concentrations:100 nM and 1000 nM (sheet 'Lestaurtinib' of Supplementary Table 1),run:Lestaurtinib_02443_R3,Plate:MR009",169 nM
same,potency estimated from few doses,"PAK6; compound concentrations:100 nM and 1000 nM (sheet 'Lestaurtinib' of Supplementary Table 1),run:Lestaurtinib_02473_R3,Plate:MR010",121 nM
same,potency estimated from few doses,"PAK6; compound concentrations:100 nM and 1000 nM (sheet 'Lestaurtinib' of Supplementary Table 1),run:Lestaurtinib_02482_R2,Plate:MR011",852 nM
same,potency estimated from few doses,"PAK6; compound concentrations:100 nM and 1000 nM (sheet 'Lestaurtinib' of Supplementary Table 1),run:Lestaurtinib_02482_R3,Plate:MR011",797 nM
same,potency estimated from few doses,"PAK6; compound concentrations:100 nM and 1000 nM (sheet 'Lestaurtinib' of Supplementary Table 1),run:Lestaurtinib_02487_R1,Plate:MR012",1690 nM
same,potency estimated from few doses,"PAK6; compound concentrations:100 nM and 1000 nM (sheet 'Lestaurtinib' of Supplementary Table 1),run:Lestaurtinib_02487_R3,Plate:MR012",100 nM
same,potency estimated from few doses,"PAK6; compound concentrations:100 nM and 1000 nM (sheet 'Lestaurtinib' of Supplementary Table 1),run:Lestaurtinib_02496_R2,Plate:MR013",1370 nM
same,potency estimated from few doses,"PAK6; compound concentrations:100 nM and 1000 nM (sheet 'Lestaurtinib' of Supplementary Table 1),run:Lestaurtinib_02496_R3,Plate:MR013",1590 nM
same,potency estimated from few doses,"PAK6; compound concentrations:100 nM and 1000 nM (sheet 'Lestaurtinib' of Supplementary Table 1),run:Lestaurtinib_02566_R1,Plate:MR014",49.6 nM
same,potency estimated from few doses,"PAK6; compound concentrations:100 nM and 1000 nM (sheet 'Lestaurtinib' of Supplementary Table 1),run:Lestaurtinib_02566_R3,Plate:MR014",35.1 nM
same,potency estimated from few doses,"PAK6; compound concentrations:100 nM and 1000 nM (sheet 'Lestaurtinib' of Supplementary Table 1),run:Lestaurtinib_02572_R3,Plate:MR015",1350 nM
same,potency estimated from few doses,"PAK6; compound concentrations:100 nM and 1000 nM (sheet 'Lestaurtinib' of Supplementary Table 1),run:Lestaurtinib_02577_R1,Plate:MR016",1350 nM
same,potency estimated from few doses,"PAK6; compound concentrations:100 nM and 1000 nM (sheet 'Lestaurtinib' of Supplementary Table 1),run:Lestaurtinib_02584_R1,Plate:MR017",953 nM
same,potency estimated from few doses,"PAK6; compound concentrations:100 nM and 1000 nM (sheet 'Lestaurtinib' of Supplementary Table 1),run:Lestaurtinib_02584_R3,Plate:MR017",896 nM
same,potency estimated from few doses,"PAK6; compound concentrations:100 nM and 1000 nM (sheet 'Lestaurtinib' of Supplementary Table 1),run:Lestaurtinib_02601_R2,Plate:MR018",846 nM
same,potency estimated from few doses,"PAK6; compound concentrations:100 nM and 1000 nM (sheet 'Lestaurtinib' of Supplementary Table 1),run:Lestaurtinib_02601_R3,Plate:MR018",974 nM
same,potency estimated from few doses,"PAK6; compound concentrations:100 nM and 1000 nM (sheet 'Lestaurtinib' of Supplementary Table 1),run:Lestaurtinib_02606_R1,Plate:MR019",1440 nM
same,potency estimated from few doses,"PAK6; compound concentrations:100 nM and 1000 nM (sheet 'Lestaurtinib' of Supplementary Table 1),run:Lestaurtinib_02606_R2,Plate:MR019",722 nM
same,potency estimated from few doses,"PAK6; compound concentrations:100 nM and 1000 nM (sheet 'Lestaurtinib' of Supplementary Table 1),run:Lestaurtinib_02624_R1,Plate:MR020",730 nM
same,potency estimated from few doses,"PAK6; compound concentrations:100 nM and 1000 nM (sheet 'Lestaurtinib' of Supplementary Table 1),run:Lestaurtinib_02624_R2,Plate:MR020",686 nM
same,potency estimated from few doses,"PAK6; compound concentrations:100 nM and 1000 nM (sheet 'Lestaurtinib' of Supplementary Table 1),run:Lestaurtinib_02624_R3,Plate:MR020",783 nM
same,potency estimated from few doses,"PAK6; compound concentrations:100 nM and 1000 nM (sheet 'Lestaurtinib' of Supplementary Table 1),run:Lestaurtinib_02748_R1,Plate:MR024",896 nM
same,potency estimated from few doses,"PAK6; compound concentrations:100 nM and 1000 nM (sheet 'Lestaurtinib' of Supplementary Table 1),run:Lestaurtinib_02752_R1,Plate:MR025",793 nM
same,potency estimated from few doses,"PAK6; compound concentrations:100 nM and 1000 nM (sheet 'Lestaurtinib' of Supplementary Table 1),run:Lestaurtinib_02752_R2,Plate:MR025",782 nM
same,potency estimated from few doses,"PAK6; compound concentrations:100 nM and 1000 nM (sheet 'Lestaurtinib' of Supplementary Table 1),run:Lestaurtinib_02752_R3,Plate:MR025",799 nM
same,potency estimated from few doses,"PAK6; compound concentrations:100 nM and 1000 nM (sheet 'Lestaurtinib' of Supplementary Table 1),run:Lestaurtinib_02765_R2,Plate:MR026",766 nM
same,potency estimated from few doses,"PAK6; compound concentrations:100 nM and 1000 nM (sheet 'Lestaurtinib' of Supplementary Table 1),run:Lestaurtinib_02766_R1,Plate:MR027",519 nM
same,potency estimated from few doses,"PAK6; compound concentrations:100 nM and 1000 nM (sheet 'Lestaurtinib' of Supplementary Table 1),run:Lestaurtinib_02766_R2,Plate:MR027",66 nM
same,potency estimated from few doses,"PAK6; compound concentrations:100 nM and 1000 nM (sheet 'Lestaurtinib' of Supplementary Table 1),run:Lestaurtinib_02766_R3,Plate:MR027",696 nM
same,potency estimated from few doses,"PAK6; compound concentrations:100 nM and 1000 nM (sheet 'Lestaurtinib' of Supplementary Table 1),run:Lestaurtinib_02768_R1,Plate:MR028",996 nM
same,potency estimated from few doses,"PAK6; compound concentrations:100 nM and 1000 nM (sheet 'Lestaurtinib' of Supplementary Table 1),run:Lestaurtinib_02795_R1,Plate:MR022",648 nM
same,potency estimated from few doses,"PAK6; compound concentrations:100 nM and 1000 nM (sheet 'Lestaurtinib' of Supplementary Table 1),run:Lestaurtinib_02795_R2,Plate:MR022",528 nM
same,potency estimated from few doses,"PAK6; compound concentrations:100 nM and 1000 nM (sheet 'Lestaurtinib' of Supplementary Table 1),run:Lestaurtinib_02795_R3,Plate:MR022",1440 nM
same,potency estimated from few doses,"PAK6; compound concentrations:100 nM and 1000 nM (sheet 'Lestaurtinib' of Supplementary Table 1),run:Lestaurtinib_02802_R1,Plate:MR029",604 nM
same,potency estimated from few doses,"PAK6; compound concentrations:100 nM and 1000 nM (sheet 'Lestaurtinib' of Supplementary Table 1),run:Lestaurtinib_02802_R3,Plate:MR029",85.9 nM
same,potency estimated from few doses,"PAK6; compound concentrations:100 nM and 1000 nM (sheet 'Lestaurtinib' of Supplementary Table 1),run:Lestaurtinib_02896_R1,Plate:MR030",541 nM
same,potency estimated from few doses,"PAK6; compound concentrations:100 nM and 1000 nM (sheet 'Lestaurtinib' of Supplementary Table 1),run:Lestaurtinib_02896_R2,Plate:MR030",1310 nM
same,potency estimated from few doses,"PAK6; compound concentrations:100 nM and 1000 nM (sheet 'Lestaurtinib' of Supplementary Table 1),run:Lestaurtinib_02896_R3,Plate:MR030",785 nM
same,potency estimated from few doses,"PAK6; compound concentrations:100 nM and 1000 nM (sheet 'Lestaurtinib' of Supplementary Table 1),run:Lestaurtinib_03172_R2,Plate:MR031",581 nM
same,potency estimated from few doses,PAK6; [1],825 nM
same,potency estimated from few doses,"PAK6; compound concentrations:100 nM and 1000 nM (sheet 'Lestaurtinib' of Supplementary Table 1),run:Lestaurtinib_03260_R1,Plate:MR033",744 nM
same,potency estimated from few doses,PAK6; [2],805 nM
same,potency estimated from few doses,RET; [3],240 nM
same,potency estimated from few doses,RET; [4],273 nM
same,potency estimated from few doses,"RET; compound concentrations:100 nM and 1000 nM (sheet 'Lestaurtinib' of Supplementary Table 1),run:Lestaurtinib_02367_R1,Plate:MR003",274 nM
same,potency estimated from few doses,"RET; compound concentrations:100 nM and 1000 nM (sheet 'Lestaurtinib' of Supplementary Table 1),run:Lestaurtinib_02367_R2,Plate:MR003",260 nM
same,potency estimated from few doses,RET; [5],265 nM
same,potency estimated from few doses,"RET; compound concentrations:100 nM and 1000 nM (sheet 'Lestaurtinib' of Supplementary Table 1),run:Lestaurtinib_02381_R2,Plate:MR004",218 nM
same,potency estimated from few doses,RET; [6],113 nM
same,potency estimated from few doses,"RET; compound concentrations:100 nM and 1000 nM (sheet 'Lestaurtinib' of Supplementary Table 1),run:Lestaurtinib_02422_R1,Plate:MR006",162 nM
same,potency estimated from few doses,RET; [7],269 nM
same,potency estimated from few doses,RET; [8],142 nM
